This note sets out measurements from PubChem BioAssay AID1159537 (DiRusso Lab, Biochemistry Department, University of Nebraska, 2015).

SMILES strings stand for the structures. In all, about 44,000 compounds went through this assay and about 370 (0.84%) were called active. How the calls were made is not given here. The entries come from a sample that favours actives as a whole.

The experiment in a line: compounds raising algal triacylglycerol storage – qHTS, Chlamydomonas reinhardtii, primary screen (AID 1159537).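 Further: hits raise Nile Red signal meaning more stored TAG.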 The conditions noted are these: Chlamydomonas reinhardtii TAG, Nile Red fluorescence, 72 h; screened at 10 µM (by protocol). (In general: In qHTS, concentration-response curves come from the screen itself.)
With `Clc1ccc(CN2CCOCC2)c(Cl)c1`, the call was inactive.
Consider `O=C(NC12CC3CC(CC(C3)C1)C2)c1ccccc1C(=O)NC12CC3CC(CC(C3)C1)C2`, for which the call was inactive.
Regarding `CCc1ccc(OCCN2CCCC(C)C2)cc1` (centres undefined), the compound was called inactive.
As for `CS(=O)(=O)N(Cc1ccc(C(=O)Nc2cccnc2)cc1)c1ccccc1`, the entry is “inactive”; as for `COCCN1C(=O)C(O)=C(C(=O)c2ccc(C)o2)C1c1cccc(Cl)c1` (centres undefined), “inactive”; as for `CS(=O)(=O)N(CC(=O)N1CCCC1)c1ccc(I)cc1`, “inactive”.
For `COc1ccc(C(=O)NCCCN2CCOCC2)cc1Br`, the compound was classed as inactive.
As for `Cc1cc(C)c(NC(=O)c2ccc(F)cc2)c(C)c1`, the entry is “inactive”.
With `Nc1cc(-c2ccccc2)nn1-c1ccccc1`, the result was inactive.
For `COc1cc(C=O)ccc1OCCOc1ccc(C)cc1Br`, the outcome was inactive.
The result for `O=C(Nc1ccc(C(=O)N2CCOCC2)cc1)C1COc2ccccc2O1` (centres undefined) reads “inactive”; that for `CCOc1ccc(NC(=O)C(=O)NCc2ccccc2OC)cc1`, “inactive”.
For the compound `O=C(O)c1ccccc1C(=O)c1ccc(O)cc1O`, the call was inactive.
`O=C(Nc1ccccc1F)C1CC(=O)N(c2ccccc2F)C1` (centres undefined): the compound was classed as inactive.
Turning to `COc1ccccc1/C=C(/C#N)c1nc2ccccc2[nH]1`, the call was inactive.
Turning to `Cc1ccc(C(=O)CNc2ccc(F)cc2)cc1`, the result was inactive.
Take `Cc1ccc(S(=O)(=O)N2CCC(N3CCCCCC3)CC2)cc1`: the result was inactive.
Turning to `Clc1ccc(-c2nnc3ccc(NCc4ccccc4)nn23)cc1`, the compound was called inactive.
`O=C(CCCOc1ccc(Cl)cc1Cl)N1CCCC1`: the outcome was inactive.
Consider `NC(=O)c1ccc(NC(=O)C(Sc2ccccc2)c2ccccc2)cc1` (centres undefined), for which the outcome was inactive.
Take `CC1(C)CC(=O)c2cnc3cc(-c4ccccc4)nn3c2C1`: the result was inactive.
In the case of `Cc1cccc(C)c1OCC(=O)Nc1ccc([N+](=O)[O-])cc1`, the call was inactive.
As for `O=C(c1ccc([N+](=O)[O-])cc1)N1CCN(C2CCCC2)CC1`, the entry is “inactive”; as for `O=C(NCc1cccnc1)C(CCO)Sc1nc2sc3c(c2c(=O)[nH]1)CCCC3` (centres undefined), “inactive”; as for `Cc1cc(C)c(S(=O)(=O)NCCCN2CCOCC2)cc1Br`, “active”.
Regarding `CC(=O)c1ccc(-c2ccc(C=O)o2)cc1`, the outcome was inactive.
As for `CCCCOc1ccc(N2C(=O)CC(N3CCN(c4ncccn4)CC3)C2=O)cc1` (centres undefined), the entry is “inactive”.
The result for `Cc1cc(OCCN2CCN(C)CC2)ccc1C(C)C` reads “active”.
The result for `O=C1CCC(=O)N1c1ccc(S(=O)(=O)c2ccc(N3C(=O)CCC3=O)cc2)cc1` reads “inactive”.
For `O=C(c1ccc([N+](=O)[O-])cc1)N1CCN(c2cccc(Cl)c2)CC1`, the result was inactive.
The result for `COc1ccccc1N(CC(=O)NC12CC3CC(CC(C3)C1)C2)S(=O)(=O)c1ccccc1` reads “inactive”; that for `Cc1ccc2c(Cl)c(C(=O)Nc3cc(S(N)(=O)=O)ccc3C)sc2c1`, “inactive”; that for `O=S(=O)(CCc1ccccc1)Nc1ccccc1`, “inactive”.
As for `COc1cccc(CN2CCN(C/C=C/c3ccccc3)CC2)c1OC`, the entry is “inactive”.
